In PubChem BioAssay AID1159524 (National Center for Advancing Translational Sciences (NCATS), 2015):
In all, about 410,000 compounds went through this assay and about 5,100 (1.2%) were called active. Entries that show only a call come without a potency. Not shown: some 8% with an inconclusive outcome. This is one part of a sample in which actives are shown more often than they occur. The call rests on the fitted dose curve; tested in HEK293T cells.

Assay: High Throughput Screening for Foot and Mouth Disease Virus Antivirals; further: read-out not given here; nearly all actives have a fitted effect of over 45% in size
Settings: FMDV antiviral cell-based qHTS; series mostly up to 57.9 µM
Potency means the concentration at half of the fitted maximal effect.

Row | Structure (SMILES) | Potency | activity change, negative = inhibition
1 | C=CCNC(=S)N/N=C/c1ccc(C)s1 | inactive | 
2 | Oc1ccc2c(c1)OCC1c3cc4c(cc3OC21)OCO4 (centres undefined) | inactive | 
3 | COc1cc2c(cc1OC)C(Nc1ccc(S(N)(=O)=O)cc1)=NC(C)(C)C2 | inactive | 
4 | COCCNC(=O)c1cc(-c2cccc(Cl)c2)on1 | inactive | 
5 | CCS(=O)(=O)Nc1cc(C(=O)N2C[C@@H](C)O[C@@H](C)C2)c2c(c1)nc(-c1ccccc1)n2C | inactive | 
6 | CC1CC[C@@]23CCC4(C)[C@@]5(C)CCC6C(C)(C)C(O)CC[C@@]6(C)C5C=C[C@@]4(OC2=O)C3C1C (some centres undefined) | inactive | 
7 | Cc1ccc(C)c(N2CCN(C(=O)CCCCCn3c(=S)[nH]c4ccc(N5CCOCC5)cc4c3=O)CC2)c1 | 3.16 µM (active) | 
8 | Cc1ccc(C)n1-c1nnc(N2CCC(C(=O)NCc3ccc(F)cc3)CC2)s1 | inactive | 
9 | FC(F)(F)c1ccccc1-c1nc(-n2ccnc2)c2ccccc2n1 | inactive | 
10 | Fc1cccc(/C=N\N=C/c2cccc(F)c2)c1 | inactive | 
11 | CCCC(=O)Nc1ccc(NC(=O)c2sc3ccccc3c2Cl)cc1 | inactive | 
12 | CCOC(=O)c1c(-c2ccc(OC)cc2)oc2ccc(OCc3ccc(C(=O)OC)cc3)cc12 | inactive | 
13 | Cc1cccc2nc(-c3ccc(Cl)s3)c(Nc3ccc4c(c3)OCCO4)n12 | inactive | 
14 | Fc1ccc(OCc2nn3c(Cn4nnc5ccccc54)nnc3s2)cc1 | inactive | 
15 | CCN1CCC(O)(/C=C/c2ccc(C)cc2)C(C(=O)/C=C/c2ccc(C)cc2)C1 (centres undefined) | 28.2 µM (active) | 
16 | c1ccc(Cc2nn3c(Cn4cnc5ccccc54)nnc3s2)cc1 | 14.1 µM (active) | 
17 | NS(=O)(=O)c1ccc(CCNC(=O)CN2C(=O)c3ccccc3S2(=O)=O)cc1 | inactive | 
18 | CC(C)OCCCNc1ncnc2c1[nH]c1ccc(F)cc12 | 39.8 µM (active) | 
19 | Cc1ccc(Cl)c(OCC(=O)N(C)CC(=O)Nc2ccc(N3CCOCC3)cc2)c1 | inactive | 
20 | Cc1ccc2nc(COc3ccc(N(C)S(=O)(=O)c4ccccc4)cc3)cc(=O)n2c1 | 31.6 µM (active) | 
21 | COc1ccc(CCNc2ncnc3nc[nH]c23)cc1OC | 25.1 µM (active) | 
22 | COc1ccc(-c2nc3sc(CCNC(=O)C(C)(C)C)c(C)n3n2)cc1 | inactive | 
23 | Cc1cc(C)n2nc(C(=O)Nc3cccc(S(=O)(=O)N4CCOCC4)c3)nc2n1 | inactive | 
24 | COc1ccc(CCNC(=O)c2ccc3c(c2)sc2nc(-c4ccc(C)cc4)cn23)cc1OC | inactive | 
25 | CC(CCC(=O)O)C1CCC2C3C(O)C[C@@H]4CC(O)CC[C@@]4(C)C3CC[C@@]12C (some centres undefined) | inactive | 
26 | CCCCCn1c(SCCC(C)C)nc2c1c(=O)[nH]c(=O)n2C | 39.8 µM (active) | 

Row | Structure (SMILES) | Potency | activity change, negative = inhibition
27 | COc1ccc(C2=NS(=O)(=O)N(C)C(C(=O)N3CCCCC3)=C2)cc1 | inactive | 
28 | CCOc1ccc2nc(N3CCCN(CCCn4cccn4)CC3)nc(C)c2c1 | inactive | 
29 | COc1ccc2[nH]cc(CCNc3cc(-c4ccccc4CN(C)C)ncn3)c2c1 | inactive | 
30 | COc1ccc(-c2cc(-c3ccc(F)cc3)nc3c2COc2ccccc2-3)cc1 | inactive | 
31 | COc1cc(=O)n2c(c1C(=O)NCc1ccco1)CCN(Cc1ccccc1)CC2 | inactive | 
32 | C[C@@]12CCC3C(CC[C@@H]4CC(O)CC[C@@]34C)C1CCC2O (some centres undefined) | inactive | 
33 | CCCCC/C=C\CC1OC1CCCCCCCC(=O)O (centres undefined) |  | -2.3% [at 0.463 µM] (inactive)
34 | COc1ccc2c(c1)NC(=O)C2CC(=O)N1CCOc2c(cc(-c3cnc4ccccc4c3)cc2OC)C1 (centres undefined) | inactive | 
35 | COc1cc(CC(=O)Nc2nc(-c3ccc(F)c(F)c3)cs2)cc(OC)c1OC | 20 µM (active) | 
36 | COc1ccc(-n2nnc(-c3nsc(NC(=O)c4ccc(C)c(C)c4)n3)c2C)cc1Cl | inactive | 
37 | COc1cccc(COc2ccc(N(C)S(=O)(=O)c3ccccc3)cc2)c1 | inactive | 
38 | CCOc1c(Br)cc(/C=C2\C(=O)N(CCC#N)N=C2C)cc1OC | 28.2 µM (active) | 
39 | Cc1ccc(C(=O)NC2CCN(C(=O)Nc3ccc(F)cc3)CC2)cc1 | inactive | 
40 | Cc1nn(CC(=O)NCC2CCCO2)c(=O)c2cc3ccccc3n12 (centres undefined) | inactive | 
41 | CCC(C)NC(=O)Cn1c(=O)n(-c2ccc(Cl)cc2)c(=O)c2c3c(sc21)CCCC3 (centres undefined) | inactive | 
42 | O=C(Nc1nc(-c2ccc3c(c2)OCO3)cs1)c1ccncc1 | 15.8 µM (active) | 
43 | COc1ccc2[nH]cc(CCNc3nc(-c4cccc(NS(C)(=O)=O)c4)nc4ccccc34)c2c1 | inactive | 
44 | Cc1ccc(-c2nn(CCC(=O)Nc3ccc(Cl)c(Cl)c3)c(=O)c3ccccc23)cc1 | inactive | 
45 | C/C=C(\C)C(=O)O[C@H]1CC(C)=C2C(=O)C=C(C)C2[C@@H]2OC(=O)[C@@](C)(OC(=O)C=C(C)C)C21 (some centres undefined) | inactive | 
46 | COc1cc2c(cc1OC)CC1(CCCCC1)N=C2 | inactive | 
47 | CCc1nccn1S(=O)(=O)c1cccc([N+](=O)[O-])c1 | inactive | 
48 | CCOc1ccc(CNC(=O)c2cccc(Nc3nc4ccccc4n4nnnc34)c2)cc1OC | 7.08 µM (active) | 
49 | Cc1ccc2nc(NC(=O)c3nc(SCc4ccccc4F)ncc3Cl)sc2c1 | inactive | 
50 | CCC(=O)N1c2ccccc2CC1C(=O)N1CCN(c2cccc(OC)c2)CC1 (centres undefined) | inactive | 
51 | CCOC(=O)c1cc2c(=O)n3ccccc3nc2n(CCCOC)c1=NC(=O)C(C)Oc1ccccc1 (centres undefined) | inactive | 
52 | CC1CN(Cc2nc3c(c(=O)n(C)c(=O)n3C)n2Cc2cccc(Cl)c2)CC(C)O1 (centres undefined) | inactive | 

Row | Structure (SMILES) | Potency | activity change, negative = inhibition
53 | CC(C)(CNC(=O)c1ccc(Cl)c(S(=O)(=O)N2CCc3ccccc3C2)c1)N1CCOCC1 | 12.6 µM (active) | 
54 | Cc1cccc2c3c(ccc12)C1=C(C(=O)C3=O)C(C)CO1 (centres undefined) | inactive | 
55 | COc1ccc2c(c1)c(=Cc1ccc(N(C)C)cc1)c1cc(-c3ccccc3)[n+](C)n12 | 14.1 µM (active) | 
56 | CC(C)(C)NC(=O)COC(=O)c1cc(Cl)ccc1[N+](=O)[O-] | inactive | 
57 | Cc1cc(C)cc(OCC(=O)Nc2c(C(=O)c3ccccc3)oc3ccccc23)c1 | inactive | 
58 | c1cncc(-c2nc(N3CCNCC3)c3ccccc3n2)c1 | inactive | 
59 | CCCOc1ccc(C(=O)C(CCC(CNCC)C(=O)c2ccc(OCCC)cc2)CNCC)cc1 (centres undefined) | 28.2 µM (active) | 
60 | COc1ccc(NC(=O)C(=O)NCc2ccco2)cc1 | inactive | 
61 | O=C(CSc1nc(Nc2ccccc2)nc(N2CCOCC2)n1)Nc1cc(Cl)ccc1O | 39.8 µM (active) | 
62 | OC[C@@H]1CN(C2CCCC2)C[C@H](n2cnc3c(NC4CCC4)ncnc32)O1 | inactive | 
63 | COc1ccc(-c2nc3cnc(OC)nc3n(Cc3ccc(F)cc3)c2=O)cc1 | inactive | 
64 | CCN(CC)CCCC(C)n1c2nc(=O)[nH]c(=O)c-2nc2cc(Cl)ccc21 (centres undefined) | 11.2 µM (active) | 
65 | CCOC(=O)C1CCCN(C(=O)c2ccc3c(c2)sc2nc(-c4ccc(CC)cc4)cn23)C1 (centres undefined) | 14.1 µM (active) | 
66 | COc1ccc(C(=O)Nc2nc(-c3ccc(S(=O)(=O)N4CCOCC4)cc3)cs2)cc1 | 7.94 µM (active) | 
67 | CC(=O)c1c(O)c(C)c(O)c(Cc2c(O)c3c(c(C(=O)/C=C/c4ccccc4)c2O)OC(C)(C)C=C3)c1O | inactive | 
68 | CC(C)CNc1ncnc2c1cnn2Cc1ccc(Cl)cc1 | inactive | 
69 | CC1CCN(C(=O)Cn2c(=O)n(-c3ccc(Cl)cc3)c(=O)c3c4c(sc32)CCC4)CC1 | inactive | 
70 | N[C@H](C(=O)O)c1ccc(C(=O)O)c(O)c1 | inactive | 
71 | O=C(COC(=O)C1(c2ccc(F)cc2)CCCC1)N1CCNC1=O | inactive | 
72 | CC1CCN(S(=O)(=O)c2ccc3c(c2)n(C)c(=O)n3C)CC1 | inactive | 
73 | CCc1ccc(-c2nn(-c3ccccc3C)cc2C(=O)N2CCN(C3CCS(=O)(=O)C3)CC2)cc1 (centres undefined) | inactive | 
74 | Cc1nc2cnc(N3CCNCC3)nc2n(CCc2ccccc2)c1=O | inactive | 
75 | COc1ccccc1CCn1c(=O)c(-c2cn(C)c3ccccc23)nc2cncnc21 | inactive | 
76 | CC(=O)OCC(=O)[C@@]1(O)CCC2C3CCC4=CC(=O)CC[C@]4(C)C3C(=O)C[C@]21C (some centres undefined) | inactive | 
77 | CCOc1ccc(N(CC)C(=O)c2noc3c2COc2ccc(C)cc2-3)cc1 | inactive | 
78 | COc1ccc(CC(=O)Nc2ccc(-c3nc4ccccc4s3)c(C)c2)cc1 | inactive | 

Row | Structure (SMILES) | Potency | activity change, negative = inhibition
79 | CCOC(=O)c1scc(-c2ccccc2)c1S(=O)(=O)Nc1ccccc1F | inactive | 
80 | CC(=O)N1CCC(C(=O)Nc2nc(-c3ccccc3)ns2)CC1 | 2.82 µM (active) | 
81 | O=C(CSc1nc2cc3c(cc2c(=O)n1CCC1=CCCCC1)OCO3)NCc1ccco1 | inactive | 
82 | Cc1cccnc1C(NC(=O)C1CCN(Cc2ccc(Cl)c(Cl)c2)CC1)c1ccc(Cl)cc1 (centres undefined) | inactive | 
83 | COc1ccc(-c2nc3cnc(Oc4ccccc4)nc3n(Cc3cccs3)c2=O)cc1 | inactive | 
84 | Clc1ccc([C@@H]2C[C@H]3CC[C@@H]2N3)cn1 | inactive | 
85 | CCCCN1C(=O)c2ccc(C(=O)Nc3ccc(S(=O)(=O)N(C)C)cc3)cc2C1=O | 20 µM (active) | 
86 | CC(=O)Nc1cc(C(=O)NCc2ccc(F)cc2)ccc1Sc1ccc(F)cc1 | inactive | 
87 | Cc1cccc(OCCSc2nc3ccc(NC(=O)COc4ccccc4C)cc3s2)c1 | inactive | 
88 | CC(C)Nc1ncnc2c1ncn2[C@H]1CN(Cc2ccncc2)C[C@@H](CO)O1 | inactive | 
89 | CN(C)c1ccc(-c2nc(NCCN3CCOCC3)c3ccccc3n2)cc1 | inactive | 
90 | Cc1cc(Nc2cccc(C(F)(F)F)c2)nc2ccc(NC(=O)c3ccc(=O)[nH]c3)cc12 | inactive | 
91 | Cc1ccc(C(NC(=O)C2CCN(CCOc3ccc(Cl)cc3Cl)CC2)c2ccccn2)cc1 (centres undefined) | inactive | 
92 | COc1cccc(N2CCN(C(=O)CCCCCn3c(=O)[nH]c4ccccc4c3=O)CC2)c1 | inactive | 
93 | CC(C)c1cnc(NC(=O)Cc2ccccc2)s1 | inactive | 
94 | CCCSc1ncc(Cl)c(C(=O)Nc2c(C(=O)Nc3ccccc3)oc3ccccc23)n1 | inactive | 
95 | CCN(CCCCOC(=O)c1ccc(OC)c(OC)c1)C(C)Cc1ccc(OC)cc1 (centres undefined) | inactive | 
96 | C[C@@H]1CN(Cc2ccc3c(c2)CN(Cc2ccc(Oc4ncccn4)cc2)CCO3)C[C@H](C)O1 | inactive | 
97 | O=C(c1ccncc1)N1CCC2(CCN(Cc3cc(C(F)(F)F)cc(C(F)(F)F)c3)CC2)CC1 | inactive | 
98 | COc1ccc(NC(=O)N2CC3(CCN(C(=O)c4cccn4C)CC3)C2)cc1 | inactive | 
99 | COc1ccc(CCCOC(Cn2ccnc2)c2ccc(OC)cc2)cc1 (centres undefined) | inactive | 
100 | Cc1nc2ccc(NC(=O)c3cccc(S(=O)(=O)N4CCOCC4)c3)cc2s1 | 31.6 µM (active) | 
101 | COc1ccc(CNC(=O)c2c(C)cc(=O)oc2C)cc1OC | inactive | 
102 | Fc1ccc2[nH]c3c(N4CCSCC4)ncnc3c2c1 | 3.16 µM (active) | 
103 | CC(=O)OCC(=O)[C@@]1(O)CCC2C3CCC4=CC(=O)CC[C@@]4(C)[C@]3(F)C(O)C[C@]21C (some centres undefined) | inactive | 
104 | CCOC(=O)c1c(C)[nH]c(C)c1C(=O)COC(=O)/C=C/c1cccc([N+](=O)[O-])c1 | inactive | 
